The record followed here is PubChem BioAssay (NCI).

The nature of test [1]: NCI Yeast Anticancer Drug Screen. Data for the rad50 strain (AID 155).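 Further: 0% = growth of vehicle-only cultures of the same strain.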 The conditions noted are these: S. cerevisiae rad50 strain growth inhibition, active compounds read high. In a few lines: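 Yeast carrying a defined DNA repair defect were exposed to test compounds, and growth was compared with vehicle-treated controls to give percent inhibition.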
The nature of test [2]: NCI Yeast Anticancer Drug Screen. Data for the mec2-1 strain (AID 157). The conditions noted are these: S. cerevisiae mec2-1 strain, active compounds read high. In a few lines:
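Strain: mec2-1 (DNA repair/cell cycle alteration). Compound exposure, then growth measured; inhibition expressed relative to vehicle.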

Test [3] is described as follows: NCI Yeast Anticancer Drug Screen. Data for the sgs1 mgt1 strain (AID 161).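 Further: 0% = growth of cultures given vehicle only.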 The conditions noted are these: S. cerevisiae sgs1 mgt1 strain, active compounds read high. In a few lines: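 Mutant yeast exposed to compound; growth scored against vehicle-only wells.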
Test [4] can be described thus: NCI Yeast Anticancer Drug Screen. Data for the cln2 rad14 strain (AID 165).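 Further: 0% = growth equal to vehicle treated cultures.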 The conditions noted are these: S. cerevisiae cln2 rad14 strain, active compounds read high. In a few lines: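 Compounds are applied to the cln2 rad14 yeast strain, and growth is then compared with that of vehicle-treated cultures to give inhibition.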
Test [5] can be described thus: NCI Yeast Anticancer Drug Screen. Data for the bub3 strain (AID 167). The conditions noted are these: S. cerevisiae bub3 mutant strain, active compounds read high. In a few lines: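 Compounds were applied to a genetically altered yeast strain carrying a cell-cycle control defect. Growth inhibition was scored against vehicle-treated controls.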
Test [6] is described as follows: NCI Yeast Anticancer Drug Screen. Data for the mlh1 rad18 strain (AID 175). The conditions noted are these: S. cerevisiae mlh1 rad18 strain growth inhibition, active compounds read high. In a few lines: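 Read-out is yeast growth inhibition, calculated against vehicle-only controls. The compound was applied to a strain engineered with DNA damage repair alterations.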
Where [7] appears, read: at 5.0 µM (retest, dose inferred, filed as 0.5).
Setting [8] is: at 50.0 µM (retest, dose inferred, filed as 5.0).

The panel holds about 79,000 compounds, 15% with a hit somewhere; the sample as a whole holds those more often. Values without a mark were called inactive. Calls of active or inactive are those of the source. No stated cut-off is given here; in the data, active means growth inhibition above about 70%; inactive means the rest.

On to `NC(=O)c1ncn(C2OC(CO)C(O)C2O)c1O` (configuration not stated), for which the growth inhibition in test [1] (setting [7]) was 20%; in test [1] (setting [8]) it was 6%; in test [1] (at 50.0 µM) it was -7.65%; in test [2] (setting [7]), -9%; in test [2] (setting [8]), -10%; in test [2] (at 50.0 µM) it was -11.4%. Further, the growth inhibition in test [3] (setting [7]) was -3%; in test [3] (setting [8]), 7%; in test [3] (at 50.0 µM), 11.3%; in test [4] (setting [7]), 13%; in test [4] (setting [8]), 10%; in test [4] (at 50.0 µM), 4%. The growth inhibition was 1% in test [5] (setting [7]); 32% in test [5] (setting [8]); -7.85% in test [5] (at 50.0 µM); 2% in test [6] (setting [7]); -4% in test [6] (setting [8]); -47.8% in test [6] (at 50.0 µM).
Regarding `CN(C)CC(CN(C)C)C(=O)c1ccc(Oc2ccc(Cl)cc2)cc1`, the growth inhibition in test [1] (setting [7]) is 72% (active); in test [1] (setting [8]) it was 98% (active); in test [1] (at 50.0 µM), 7.8%; in test [2] (setting [7]), 60%; in test [2] (setting [8]) it was 99% (active); in test [2] (at 50.0 µM), 52.3%. Also, the growth inhibition in test [3] (setting [7]) is 85% (active); in test [3] (setting [8]), 99% (active); in test [3] (at 50.0 µM), 50.9%; in test [4] (setting [7]), 36%; in test [4] (setting [8]), 98% (active); in test [4] (at 50.0 µM), 5.15%. Moreover, the growth inhibition in test [5] (setting [7]) was 72% (active); in test [5] (setting [8]) it was 99% (active); in test [5] (at 50.0 µM), 51.6%; in test [6] (setting [7]) it was 92% (active); in test [6] (setting [8]) it was 98% (active); in test [6] (at 50.0 µM) it was 6.95%.
As for `O=C(CC(c1ccccc1)c1ccccc1)NCCCCN1CCCCCCC1`, the growth inhibition in test [1] (setting [7]) is 27%; in test [1] (setting [8]), 89% (active); in test [1] (at 50.0 µM) it was 12%; in test [2] (setting [7]), 19%; in test [2] (setting [8]), 96% (active); in test [2] (at 50.0 µM) it was -9%. The growth inhibition is 25% in test [3] (setting [7]); 94% (active) in test [3] (setting [8]); 22.9% in test [3] (at 50.0 µM); 2% in test [4] (setting [7]); 90% (active) in test [4] (setting [8]); 89.7% (active) in test [4] (at 50.0 µM). For the same molecule, the growth inhibition was 5% in test [5] (setting [7]); 93% (active) in test [5] (setting [8]); 26.4% in test [5] (at 50.0 µM); 16% in test [6] (setting [7]); 93% (active) in test [6] (setting [8]); 19.4% in test [6] (at 50.0 µM).
Take `C=C1C(=O)C23CC[C@H]4C(C)(CCC[C@]4(C)C(=O)O)[C@@H]2CCC1C3` (some centres not stated): the growth inhibition in test [1] (setting [7]) was 94% (active); in test [1] (setting [8]), 99% (active); in test [1] (at 50.0 µM), 90.5% (active); in test [2] (setting [7]), 96% (active); in test [2] (setting [8]) it was 99% (active); in test [2] (at 50.0 µM) it was 93.7% (active). The growth inhibition is 93% (active) in test [3] (setting [7]); 99% (active) in test [3] (setting [8]); 93% (active) in test [3] (at 50.0 µM); 72% (active) in test [4] (setting [7]); 99% (active) in test [4] (setting [8]); 88.3% (active) in test [4] (at 50.0 µM). Also, the growth inhibition was 95% (active) in test [5] (setting [7]); 99% (active) in test [5] (setting [8]); 92% (active) in test [5] (at 50.0 µM); 97% (active) in test [6] (setting [7]); 99% (active) in test [6] (setting [8]); 92.7% (active) in test [6] (at 50.0 µM).
On to `CCCCCCCC[N+](C)(C)Cc1ccc(C[N+](C)(C)CCCCCCCC)cc1`, for which the growth inhibition is 1% in test [1] (setting [7]); 24% in test [1] (setting [8]); 8.75% in test [1] (at 50.0 µM); 15% in test [2] (setting [7]); 26% in test [2] (setting [8]); 7.5% in test [2] (at 50.0 µM). Moreover, the growth inhibition in test [3] (setting [7]) is 3%; in test [3] (setting [8]) it was 34%; in test [3] (at 50.0 µM) it was 1.05%; in test [4] (setting [7]), 0%; in test [4] (setting [8]), 18%; in test [4] (at 50.0 µM) it was 24.9%. The growth inhibition in test [5] (setting [7]) was 2%; in test [5] (setting [8]), 16%; in test [5] (at 50.0 µM) it was 8.35%; in test [6] (setting [7]), 0%; in test [6] (setting [8]), 33%; in test [6] (at 50.0 µM) it was 86% (active).
For the molecule `Cc1cc(S(=O)(=O)c2ccc(Cl)cc2)nc(S(=O)(=O)c2ccc(Cl)cc2)c1C#N`, the growth inhibition in test [1] (setting [7]) was 45%; in test [1] (setting [8]), 78% (active); in test [1] (at 50.0 µM), 82.1% (active); in test [2] (setting [7]), 43%; in test [2] (setting [8]) it was 91% (active); in test [2] (at 50.0 µM) it was 87.2% (active). The growth inhibition in test [3] (setting [7]) was 99% (active); in test [3] (setting [8]), 90% (active); in test [3] (at 50.0 µM), 85.2% (active); in test [4] (setting [7]), 99% (active); in test [4] (setting [8]), 91% (active); in test [4] (at 50.0 µM), 84.7% (active). Besides, the growth inhibition in test [5] (setting [7]) is 99% (active); in test [5] (setting [8]), 83% (active); in test [5] (at 50.0 µM), 80.4% (active); in test [6] (setting [7]) it was 42%; in test [6] (setting [8]) it was 89% (active); in test [6] (at 50.0 µM), 80.2% (active).
For `CCCCCCCCCC(=O)CC(=O)c1ccc(O)cc1O`, the growth inhibition in test [1] (setting [7]) was 33%; in test [1] (setting [8]), 96% (active); in test [1] (at 50.0 µM), 86.5% (active); in test [2] (setting [7]), 27%; in test [2] (setting [8]), 97% (active); in test [2] (at 50.0 µM), 89.5% (active). For the same molecule, the growth inhibition in test [3] (setting [7]) is 50%; in test [3] (setting [8]) it was 98% (active); in test [3] (at 50.0 µM), 89.7% (active); in test [4] (setting [7]) it was 37%; in test [4] (setting [8]), 97% (active); in test [4] (at 50.0 µM) it was 88.6% (active). Besides, the growth inhibition in test [5] (setting [7]) is 39%; in test [5] (setting [8]) it was 98% (active); in test [5] (at 50.0 µM), 89.2% (active); in test [6] (setting [7]) it was 48%; in test [6] (setting [8]), 97% (active); in test [6] (at 50.0 µM) it was 87.5% (active).
Consider `CC1(C)c2ccccc2Cc2cc3ccccc3nc21`, for which the growth inhibition in test [1] (setting [7]) was 0%; in test [1] (setting [8]), 98% (active); in test [1] (at 50.0 µM), 97.8% (active); in test [2] (setting [7]), -4%; in test [2] (setting [8]), 99% (active); in test [2] (at 50.0 µM), 93% (active). Moreover, the growth inhibition in test [3] (setting [7]) is -5%; in test [3] (setting [8]), 97% (active); in test [3] (at 50.0 µM) it was 90.2% (active); in test [4] (setting [7]), 1%; in test [4] (setting [8]), 95% (active); in test [4] (at 50.0 µM) it was 25.2%. Moreover, the growth inhibition was -3% in test [5] (setting [7]); 98% (active) in test [5] (setting [8]); 94% (active) in test [5] (at 50.0 µM); -1% in test [6] (setting [7]); 98% (active) in test [6] (setting [8]); 83.2% (active) in test [6] (at 50.0 µM).
As for `O=C(/C(=N/O)[n+]1ccccc1)c1ccccc1`, the growth inhibition in test [1] (setting [7]) was -4%; in test [1] (setting [8]) it was 69%; in test [1] (at 50.0 µM) it was 73.2% (active); in test [2] (setting [7]), -3%; in test [2] (setting [8]), 60%; in test [2] (at 50.0 µM), 26.8%. Moreover, the growth inhibition was -9% in test [3] (setting [7]); 33% in test [3] (setting [8]); 41.7% in test [3] (at 50.0 µM); -6% in test [4] (setting [7]); -7% in test [4] (setting [8]); -10.8% in test [4] (at 50.0 µM). The growth inhibition was -1% in test [5] (setting [7]); 94% (active) in test [5] (setting [8]); 41.8% in test [5] (at 50.0 µM); 4% in test [6] (setting [7]); 53% in test [6] (setting [8]); 78.5% (active) in test [6] (at 50.0 µM).
